Data as given in PubChem BioAssay (NCATS).
“And” between values parts separate entries of the source, which are not always exact repeats. Identical values can stand only once. Records with an inconclusive call do not appear. The source made the active and inactive calls. Calls follow the shape of the dose curve; as a rule, active = well fitted curve in the direction sought with a large enough effect; inconclusive = small, poorly fitted or top-dose-only effect, or another doubt; inactive = no such curve, though single readings can be large; an effect the other way counts as inactive or inconclusive.

Tests used:
[1] = NS1 protein of Zika virus - qHTS assay to identify small molecule inhibitors in human HEK 293 cells (AID 1347053); conditions: HEK293 ZIKV MR766 infection, NS1 TR-FRET, 24 h; series mostly up to 46.1 µM; also: nearly all actives have a fitted effect of over 55% in size; also: potency is read from the fitted curve at half-maximal effect
Method in brief: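 TR-FRET signal from two anti-ZIKV NS1 antibodies quantified NS1 in HEK 293 cells 24 h after MR766 infection at MOI = 0.5; compounds were added 1 h before virus. Uninfected cells and infected cells defined the NS1 normalization range.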

[2] = qHTS of pediatric cancer cell lines to identify multiple opportunities for drug repurposing: Primary screen for TC32 cells (AID 1347089); conditions: TC32 Ewing sarcoma viability, CellTiter-Glo luminescence, 48 h; series mostly up to 45.8 µM; also: nearly all actives have a fitted effect of over 60% in size; also: potency is read from the fitted curve at half-maximal effect
Method in brief: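 TC32 cells, 500-1,000/well in growth medium, compound-treated 48 h at 37 °C; viability from CellTiter-Glo luminescence. Primary screen: MIPE 11-point (0.78 nM–46 µM final), NPC 8-point (0.59 nM–46 µM final); confirmatory at 11-point dilutions.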

[3] = qHTS of pediatric cancer cell lines to identify multiple opportunities for drug repurposing: Primary screen for DAOY cells (AID 1347090); conditions: DAOY medulloblastoma viability, CellTiter-Glo luminescence, 48 h; series mostly up to 46 µM; also: nearly all actives have a fitted effect of over 55% in size; also: potency is read from the fitted curve at half-maximal effect
Method in brief: (§1)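 Viability measured as metabolically active cells via CellTiter-Glo luminescence following 48 hours of compound exposure, 11-point dilutions in confirmatory testing. 500-1,000 cells/well plated 5 hours before dosing; controls were DMSO and 2.3 µM bortezomib.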

[4] = qHTS of pediatric cancer cell lines to identify multiple opportunities for drug repurposing: Primary screen for A673 cells (AID 1347092); conditions: A673 Ewing sarcoma viability, CellTiter-Glo ATP luminescence, 48 h; series mostly up to 46 µM; also: nearly all actives have a fitted effect of over 45% in size; also: potency is read from the fitted curve at half-maximal effect
Method in brief: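 A673 cells (500-1,000 cells/well) were treated 48 hours at 37 degrees C with compounds at 11-point (0.78 nM to 46 µM) or 8-point (0.59 nM to 46 µM) dilutions. Viability read by CellTiter-Glo luminescence; concentration-response curves fitted.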

[5] = qHTS of pediatric cancer cell lines to identify multiple opportunities for drug repurposing: Primary screen for SK-N-MC cells (AID 1347093); conditions: SK-N-MC viability, CellTiter-Glo luminescence, 48 h; series mostly up to 46 µM; also: potency is read from the fitted curve at half-maximal effect
Method in brief: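 Metabolically active cells were quantified by ATP-dependent luminescence (CellTiter-Glo, 15 min at room temperature) following 48 h treatment. Cells had been plated at 500-1,000 per well and settled for 5 h beforehand.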

[6] = qHTS of pediatric cancer cell lines to identify multiple opportunities for drug repurposing: Primary screen for U-2 OS cells (AID 1347096); conditions: U-2 OS viability, CellTiter-Glo luminescence, 48 h; series mostly up to 46 µM; also: nearly all actives have a fitted effect of over 50% in size; also: potency is read from the fitted curve at half-maximal effect
Method in brief: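 Viability after 48 h compound treatment at 37C, 500-1,000 cells/well, read as ATP luminescence with CellTiter-Glo. Primary screens used 11-point (MIPE, 0.78 nM-46 µM) or 8-point (NPC, 0.59 nM-46 µM) final concentrations; follow-up screens used 11-point dilutions.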

[7] = qHTS of pediatric cancer cell lines to identify multiple opportunities for drug repurposing: Primary screen for SK-N-SH cells (AID 1347098); conditions: SK-N-SH viability, CellTiter-Glo luminescence, 48 h; series mostly up to 57 µM; also: nearly all actives have a fitted effect of over 65% in size; also: potency is read from the fitted curve at half-maximal effect
Method in brief: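 Cells (500-1,000/well) rested 5 h, then received compounds for 48 h; metabolically active cells were measured by CellTiter-Glo luminescence. Final concentrations spanned up to 46 µM (MIPE, 11-point) or 0.59 nM-46 µM (NPC, 8-point) in primary screens, 11-point in follow-ups.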

[8] = qHTS of pediatric cancer cell lines to identify multiple opportunities for drug repurposing: Primary screen for NB1643 cells (AID 1347099); conditions: NB1643 neuroblastoma viability, CellTiter-Glo luminescence, 48 h; series mostly up to 46 µM; also: nearly all actives have a fitted effect of over 50% in size; also: potency is read from the fitted curve at half-maximal effect
Method in brief: (§2)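 Following a 5-hour attachment period, cells at 500-1,000/well received compounds and were cultured for 48 hours. CellTiter-Glo was added and luminescence read to estimate viable, metabolically active cells.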

[9] = P-glycoprotein substrates identified in KB-8-5-11 adenocarcinoma cell line, qHTS therapeutic library screen (AID 1346987); conditions: KB-8-5-11 (P-gp overexpressing) viability, CellTiter-Glo, 72 h; series mostly up to 44.5 µM; also: nearly all actives have a fitted effect of over 65% in size
Method in brief: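 Compounds are pinned in dose-response onto KB-8-5-11 cells (500 cells/well, colchicine-free medium) and left 72 h at 37 degree C. CellTiter-Glo luminescence then yields AC50 values.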

[10] = qHTS of pediatric cancer cell lines to identify multiple opportunities for drug repurposing: Primary screen for SJ-GBM2 cells (AID 1347091); conditions: SJ-GBM2 viability, CellTiter-Glo luminescence, 48 h; series mostly up to 46 µM; also: potency is read from the fitted curve at half-maximal effect
Method in brief: as §1

[11] = qHTS of pediatric cancer cell lines to identify multiple opportunities for drug repurposing: Primary screen for BT-37 cells (AID 1347094); conditions: BT-37 viability, CellTiter-Glo luminescence, 48 h; series mostly up to 57.3 µM; also: potency is read from the fitted curve at half-maximal effect
Method in brief: as §2

[12] = qHTS of pediatric cancer cell lines to identify multiple opportunities for drug repurposing: Primary screen for Saos-2 cells (AID 1347097); conditions: Saos-2 viability, CellTiter-Glo ATP luminescence, 48 h; series mostly up to 46 µM; also: nearly all actives have a fitted effect of over 40% in size; also: potency is read from the fitted curve at half-maximal effect
Method in brief: as §2

[13] = qHTS of pediatric cancer cell lines to identify multiple opportunities for drug repurposing: Primary screen for NB-EBc1 cells (AID 1347095); conditions: NB-EBc1 neuroblastoma viability, CellTiter-Glo luminescence, 48 h; series mostly up to 46 µM; also: potency is read from the fitted curve at half-maximal effect
Method in brief: as §2

Measured: Potency

Cc1ccc(C(=O)c2cc(O)c(O)c([N+](=O)[O-])c2)cc1
active: [4] 11.8 µM | [5] 23.7 µM and 18.7 µM
inactive: [1] | [2] | [3] | [6] | [7] | [8]

Nc1nc(Cl)nc2c1ncn2[C@H]1C[C@H](O)[C@@H](CO)O1
inactive: [9] | [6] | [12]
active: [2] 1.17 µM | [10] 7.43 µM | [4] 2.96 µM | [5] 18.7 µM | [11] 0.273 µM | [8] 1.05 µM

COc1c2occc2cc2ccc(=O)oc12
not listed: [2] | [4] | [9]
inactive: all other assays above

O=P(O)(O)C(O)(Cn1ccnc1)P(=O)(O)O
not listed: [1]
inactive: all other assays above

CC(C)C[C@H](NC(=O)[C@H](Cc1ccccc1)NC(=O)c1cnccn1)B(O)O
active: [1] 0.0332 µM | [2] 0.0836 µM | [3] 0.0296 µM | [10] 0.0266 µM | [4] 0.0531 µM | [5] 0.006 µM | [11] 0.0347 µM | [13] 0.0376 µM | [6] 0.0422 µM | [12] 0.469 µM | [7] 0.0429 µM | [8] 0.0299 µM
